Experiment [1] in a line: A CellTox Green Cytotoxicity Assay to monitor cytotoxicity in HepG2 cells - 0 hour (AID 1224882). Further: on the % scale 0 is the no-effect control and ±100 the full control effect; nearly all actives have a fitted effect of over 35% in size. The procedure, abridged:
(§1)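 Continuous culture of HepG2 cells with a membrane-impermeant DNA dye; rising fluorescence marks dead cells. Compound exposure lasted up to 40 h at 37 C, with reads every 8 h from 0 h.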

The nature of experiment [2]: A CellTox Green Cytotoxicity Assay to monitor cytotoxicity in HepG2 cells - 32 hour (AID 1224883). Further: nearly all actives have a fitted effect of over 50% in size. Further: potency means the concentration at half of the fitted maximal effect. On cytotoxicity increase: on the % scale 0 is the no-effect control and ±100 the full control effect. The procedure, abridged: as §1
Experiment [3] can be described thus: A CellTox Green Cytotoxicity Assay to monitor cytotoxicity in HEK293 cells - 8 hour (AID 1224884). Further: nearly all actives have a fitted effect of over 35% in size. Further: potency means the concentration at half of the fitted maximal effect. On cytotoxicity increase: on the % scale 0 is the no-effect control and ±100 the full control effect. The procedure, abridged: (§2)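 Each value comes from one timepoint of a single continuous run in which HEK293 cells with CellTox Green were exposed to compound for up to 40 h at 37 C, dye fluorescence rising with cell death.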
Experiment [4] can be described thus: qHTS RealTime-Glo MT Cell Viability Assay in HepG2 cells - 16 hour (AID 1224885). Further: nearly all actives have a fitted effect of over 50% in size. Further: potency means the concentration at half of the fitted maximal effect. On activity change, negative = cytotoxic: on the % scale 0 is the no-effect control and ±100 the full control effect. The procedure, abridged: (§3)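 Tox21 10K library screened in qHTS format on HepG2 cells carrying RealTime-Glo reagents. Compounds were added after a 5 h preincubation, and the luminescent signal from continuous culture was measured repeatedly during 40 h treatment.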
Experiment [5] is described as follows: qHTS RealTime-Glo MT Cell Viability Assay in HEK293 cells - 24 hour (AID 1224886). Further: nearly all actives have a fitted effect of over 50% in size. Further: potency means the concentration at half of the fitted maximal effect. The procedure, abridged:
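Luminescence generated by NanoLuc from substrate produced by living HEK293 cells served as the viability signal. Each value reflects the reading at its stated time point during continuous 40 h compound exposure at 37 C.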

The nature of experiment [6]: qHTS RealTime-Glo MT Cell Viability Assay in HEK293 cells - 8 hour (AID 1224887). Further: nearly all actives have a fitted effect of over 50% in size. Further: potency means the concentration at half of the fitted maximal effect. The procedure, abridged: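 qHTS format; HEK293 cells with NanoLuc/prosubstrate reagent, 37 C/5% CO2 for 5 h pre-dosing; compounds 23 nL in DMSO; luminescence at each time point reflects viable cells.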
Experiment [7] is described as follows: A CellTox Green Cytotoxicity Assay to monitor cytotoxicity in HEK293 cells - 16 hour (AID 1224888). Further: nearly all actives have a fitted effect of over 35% in size. Further: potency means the concentration at half of the fitted maximal effect. The procedure, abridged:
as §2

Experiment [8] can be described thus: qHTS RealTime-Glo MT Cell Viability Assay in HepG2 cells - 0 hour (AID 1224889). The procedure, abridged:
as §3

Experiment [9] can be described thus: A CellTox Green Cytotoxicity Assay to monitor cytotoxicity in HepG2 cells - 8 hour (AID 1224890). Further: nearly all actives have a fitted effect of over 45% in size. Further: potency means the concentration at half of the fitted maximal effect. The procedure, abridged:
as §1

Experiment [10] in a line: qHTS assay to identify small molecule antagonists of the estrogen receptor alpha (ER-alpha) signaling pathway using the BG1 cell line in the presence of 0.1 nM 17-beta-estradiol - cell viability counter screen (AID 1259241). Further: nearly all actives have a fitted effect of over 40% in size. Further: potency means the concentration at half of the fitted maximal effect. The procedure, abridged: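 Cells were plated and left 24 hr, compounds in DMSO were pinned in, 17beta-estradiol was added to 0.1 nM final, and after 22 hr CellTiter-Fluor reagent was added for 30 min before fluorescence was read.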

A short description of experiment [11]: qHTS assay to identify small molecule antagonists of the androgen receptor (AR) signaling pathway using the MDA cell line in the presence of 0.5 nM R1881 - cell viability counter screen (AID 1259242). Further: nearly all actives have a fitted effect of over 45% in size. Further: potency means the concentration at half of the fitted maximal effect. The procedure, abridged: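 Fluorescence from CellTiter-Fluor, which reports protease activity of live cells, was read 30 min after reagent addition to MDA-kb2 cells that had been incubated 16 hr with compound and 0.5 nM R1881.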

Experiment [12] addresses Estrogen receptor (Homo sapiens) (UniProt P03372). The experiment is described as follows: qHTS assay to identify small molecule antagonists of the estrogen receptor alpha (ER-alpha) signaling pathway using the BG1 cell line in the presence of 0.1 nM 17-beta-estradiol (AID 1259244). Further: nearly all actives have a fitted effect of over 50% in size. Further: potency means the concentration at half of the fitted maximal effect. The procedure, abridged:
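Quantitative high-throughput screen in VM7Luc4E2 cells: compound plus 0.1 nM E2 (final), 22 h, 37C, 5% CO2; ONE-Glo added, 30 min room temperature, luminescence measured.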

Experiment [13] can be described thus: qHTS assay to identify small molecule agonists of the sonic hedgehog signaling (Shh) pathway - cell viability counter screen (AID 1259366). Further: nearly all actives have a fitted effect of over 50% in size. Further: potency means the concentration at half of the fitted maximal effect. The procedure, abridged:
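Cells are plated at 2,000 per well and left 4hr at 37C, 5% CO2 before compound addition. After 23hr of treatment, CellTiter-Fluor reagent is added for 1hr at 37C and fluorescence is measured.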

Experiment [14] can be described thus: qHTS assay to identify small molecule antagonists of the sonic hedgehog signaling (Shh) pathway - cell viability counter screen (AID 1259367). Further: nearly all actives have a fitted effect of over 55% in size. Further: potency means the concentration at half of the fitted maximal effect. The procedure, abridged:
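Using CellTiter-Fluor, viability of Gli1-Luc reporter 3T3 cells is read by fluorescence in the wells used for the Shh luciferase assay. Treatment lasts 23 hr with conditioned medium, then reagent 1 hr at 37C.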

The nature of experiment [15]: qHTS assay to identify small molecule agonists of the sonic hedgehog signaling (Shh) pathway (AID 1259368; calls by dose curve;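 further: NIH/3T3-derived 3T3Gli1-Luc cells carrying a stable Gli1-driven firefly luciferase reporter; series mostly up to about 92 µM; on the % scale 0 is the no-effect control and ±100 the full control effect; nearly all actives have a fitted effect of over 15% in size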). The procedure, abridged: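 Luminescent signal was taken as a measure of Gli1-controlled luciferase expression in stably transfected NIH/3T3-derived cells that had been treated for 24 hr with compounds delivered in DMSO.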
Experiment [16] can be described thus: qHTS assay to identify small molecule antagonists of the sonic hedgehog signaling (Shh) pathway (AID 1259369; calls by dose curve; further: nearly all actives have a fitted effect of over 45% in size; further: potency means the concentration at half of the fitted maximal effect). The procedure, abridged: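 Screening used 3T3Gli1-Luc cells at 2,000 per well, compounds delivered in DMSO, and conditioned medium as agonist stimulus; plates incubated 24hr at 37 C and 5% CO2 before a 30min luciferase step.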
Experiment [17] can be described thus: qHTS assay to identify small molecule HDAC inhibitors (AID 1259364). Further: top concentration of the series differs between compounds; on the % scale 0 is the no-effect control and ±100 the full control effect; nearly all actives have a fitted effect of over 45% in size. The procedure, abridged: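 Endogenous HDAC class I/II activity was measured in wild-type HCT-116 cells by HDAC-Glo luminescence after 2 h compound treatment.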
The nature of experiment [18]: qHTS assay to identify small molecule HDAC inhibitors - cell viability counter screen (AID 1259365). Further: nearly all actives have a fitted effect of over 50% in size. Further: potency means the concentration at half of the fitted maximal effect. The procedure, abridged: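 Counter screen in wild-type HCT-116 cells: compounds dissolved in DMSO are pin-transferred onto overnight-plated cells and left 2hr at 37C. ATP-based CellTiter-Glo luminescence then measures viable cells.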
Experiment [19] deals with Androgen receptor (Homo sapiens) (UniProt P10275). As to the kind of experiment: qHTS assay to identify small molecule antagonists of the androgen receptor (AR) signaling pathway using the MDA cell line in the presence of 0.5 nM R1881 (AID 1259243). The procedure, abridged: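 Inhibition of R1881 (0.5 nM final) induced reporter signal was measured in human MDA-kb2 cells; note the MMTV promoter also responds to GR. Exposure lasted 16 hr at 37C.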

The nature of experiment [20]: qHTS assay to identify small molecule phospholipidosis (PLD) inducers (AID 1259344; active means well fitted curve in the direction sought with a large enough effect; an effect the other way counts as inactive or inconclusive; further: on the % scale 0 is the no-effect control and ±100 the full control effect). The procedure, abridged:
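Fluorescent phospholipid staining (LipidTOX Red) measured by automated microscopy in fixed HepG2 cells after 24 h treatment; nuclei counterstained with Hoechst 33342; amiodarone as reference inducer.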

Where “and” joins values, the source holds several entries; their conditions need not be identical. Identical values can stand only once. Results filed as inconclusive are left out. Some structures have more than one record in an assay (separate samples or runs), and their calls can disagree. Calls of active or inactive are those of the source. Unless noted, the call rests on the fitted dose curve; in most records, active means well fitted curve in the direction sought with a large enough effect in the repeat runs; inconclusive means weak or mixed curves; inactive means no such curve, though single readings can be large; an effect the other way counts as inactive or inconclusive.

Sequence of Estrogen receptor (Homo sapiens) (P03372 whole entry, looked up): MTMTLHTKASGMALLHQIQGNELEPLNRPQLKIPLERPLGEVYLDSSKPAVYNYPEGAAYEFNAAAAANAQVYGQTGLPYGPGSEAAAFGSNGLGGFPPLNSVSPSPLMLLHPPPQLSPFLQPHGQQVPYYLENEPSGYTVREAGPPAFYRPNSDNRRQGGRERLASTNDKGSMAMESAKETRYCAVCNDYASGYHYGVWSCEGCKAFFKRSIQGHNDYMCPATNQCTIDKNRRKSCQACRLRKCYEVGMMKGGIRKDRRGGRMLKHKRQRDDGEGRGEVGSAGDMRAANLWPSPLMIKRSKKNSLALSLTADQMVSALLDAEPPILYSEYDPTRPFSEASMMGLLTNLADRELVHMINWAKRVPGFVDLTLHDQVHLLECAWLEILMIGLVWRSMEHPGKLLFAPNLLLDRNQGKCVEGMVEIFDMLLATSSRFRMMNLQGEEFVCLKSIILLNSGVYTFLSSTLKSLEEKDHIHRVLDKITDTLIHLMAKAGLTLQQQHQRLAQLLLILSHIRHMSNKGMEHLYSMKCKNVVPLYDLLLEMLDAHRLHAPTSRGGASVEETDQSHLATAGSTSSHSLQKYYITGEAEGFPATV
Sequence of Androgen receptor (Homo sapiens) (P10275 whole entry, looked up): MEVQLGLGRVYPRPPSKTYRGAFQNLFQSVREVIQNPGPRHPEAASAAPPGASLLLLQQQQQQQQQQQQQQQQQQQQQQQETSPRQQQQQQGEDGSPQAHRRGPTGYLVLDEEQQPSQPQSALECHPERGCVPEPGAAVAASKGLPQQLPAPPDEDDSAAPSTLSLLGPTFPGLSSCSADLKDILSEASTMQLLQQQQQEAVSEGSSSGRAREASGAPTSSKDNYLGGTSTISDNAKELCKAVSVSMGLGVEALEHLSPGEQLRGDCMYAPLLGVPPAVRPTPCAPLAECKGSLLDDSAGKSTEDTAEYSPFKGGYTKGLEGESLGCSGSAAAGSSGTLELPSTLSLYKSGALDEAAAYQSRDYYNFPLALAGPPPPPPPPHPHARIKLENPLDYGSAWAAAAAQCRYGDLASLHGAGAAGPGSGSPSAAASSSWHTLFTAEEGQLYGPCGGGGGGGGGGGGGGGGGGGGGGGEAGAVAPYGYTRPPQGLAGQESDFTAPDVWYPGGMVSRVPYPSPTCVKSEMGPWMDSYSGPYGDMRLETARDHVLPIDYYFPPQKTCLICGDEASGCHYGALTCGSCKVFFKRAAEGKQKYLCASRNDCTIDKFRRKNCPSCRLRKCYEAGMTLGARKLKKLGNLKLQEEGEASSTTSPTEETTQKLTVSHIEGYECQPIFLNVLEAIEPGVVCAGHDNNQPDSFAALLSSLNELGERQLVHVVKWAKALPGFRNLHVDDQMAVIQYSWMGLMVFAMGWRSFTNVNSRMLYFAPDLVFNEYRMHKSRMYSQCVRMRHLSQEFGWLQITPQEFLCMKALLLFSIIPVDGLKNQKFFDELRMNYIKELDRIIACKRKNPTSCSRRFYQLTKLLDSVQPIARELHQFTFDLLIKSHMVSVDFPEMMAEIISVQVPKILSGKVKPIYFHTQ

With `CC(=O)OCCOCCOCCOC(C)=O`, the Potency result in experiment [1], in [2], in experiment [3], in [4], in [5] and in experiment [6] was “inactive” in each case. In addition, the Potency entry in experiment [7], in experiment [8], in experiment [9], in [10], in [11] and in experiment [12] was “inactive” throughout. For the same compound, the Potency entry in experiment [13], in experiment [14], in [15] and in experiment [16] was “inactive” each time.

On to `Cc1cccc([N+](=O)[O-])c1C(=O)O`, for which the Potency entry in experiment [1], in experiment [2], in experiment [3], in experiment [4], in experiment [5] and in experiment [6] was “inactive” each time. Further, the Potency result in [7], in experiment [8], in experiment [9], in experiment [10], in [11] and in experiment [12] was “inactive” throughout. The Potency entry in [17], in experiment [18], in experiment [13], in experiment [14], in experiment [15] and in experiment [16] was “inactive” each time.

Consider `CC1=CC(=O)c2ccccc2C1=O`, for which the Potency entry in [1], in experiment [8], in experiment [20] and in experiment [17] was “inactive” throughout. The Potency in experiment [2] is 43.6 µM (active) and 26.8 µM (active); in experiment [3], 21.9 µM (active) and 23.9 µM (active); in experiment [4], 43.6 µM (active); in experiment [5], 15.5 µM (active); in experiment [6] it was 7.76 µM (active) and 16.9 µM (active); in [7], 21.9 µM (active) and 26.8 µM (active). For the same compound, the Potency in experiment [9] was 54.9 µM (active) and 23.9 µM (active); in experiment [10], 48.6 µM (active); in experiment [11], 43.3 µM (active); in experiment [19], 21.7 µM (active) and 29.8 µM (active); in experiment [12] it was 30.6 µM (active) and 29.8 µM (active); in experiment [18], 68.6 µM (active) and inactive. For the same compound, the Potency was 13.7 µM (active) and 13.3 µM (active) in [13]; 27.3 µM (active) and 13.3 µM (active) in [14]; 24.3 µM (active) and 16.8 µM (active) in experiment [16].

Take `Cc1scc2c1N(C(=O)CN1CCN(C)CC1)c1ccccc1NC2=O`: the Potency entry in [1], in [2], in experiment [3], in [4], in [5] and in [6] was “inactive” each time. Also, the Potency entry in experiment [7], in experiment [8], in [9], in [10], in experiment [11] and in [12] was “inactive” in each case. In addition, the Potency result in experiment [20], in experiment [18], in experiment [13], in experiment [14] and in experiment [16] was “inactive” each time.

Consider `O=C(O)c1cccc(C(=O)O)c1`, for which the Potency entry in experiment [1], in experiment [2], in experiment [3], in experiment [4], in experiment [5] and in experiment [6] was “inactive” throughout. In addition, the Potency result in [7], in experiment [8], in experiment [9], in [10], in [11] and in experiment [12] was “inactive” in each case. For the same compound, the Potency entry in experiment [18], in [13], in experiment [14], in experiment [15] and in [16] was “inactive” in each case.

As to `CCCCCCCCCCCCCCCCCl`, the cytotoxicity in experiment [1] is 7.68% [at 15.8 µM] (inactive). Moreover, the cytotoxicity increase in experiment [2] was 1.23% [at 15.8 µM] (inactive); in [3], 2.79% [at 15.8 µM] (inactive); in experiment [9], 3.53% [at 15.8 µM] (inactive). In experiment [4], the activity change, negative = cytotoxic is 0.939% [at 15.8 µM] (inactive). Further, the activity change, negative = cytotoxicity in experiment [5] is 0.956% [at 15.8 µM] (inactive); in experiment [6], 1.34% [at 15.8 µM] (inactive); in experiment [8], -0.916% [at 15.8 µM] (inactive); in experiment [10] it was 9.43% [at 19 µM] (inactive); in [18] it was -13.9% [at 19 µM] (inactive). Further, in experiment [7], the activity change is 5.27% [at 15.8 µM, stronger effect = higher value] (inactive). In addition, the viability change, negative = cytotoxic in experiment [11] is -2.37% [at 19 µM] (inactive); in experiment [13], 0.0419% [at 19 µM] (inactive); in experiment [14], -3.23% [at 19 µM] (inactive). Further, the activity change, negative = inhibition in [12] was 26.4% [at 19 µM] (inactive); in [17], 11.8% [at 19 µM] (inactive); in experiment [16], 30% [at 19 µM] (inactive).
